The test system of experiment [1] is HEK293T. The experiment can be described thus: qHTS assay to identify novel small-molecules to repurpose for Merkel cell carcinoma treatment (AID 1296009). Also: nearly all actives have a fitted effect of over 60% in size. Conditions: MCC and control cell lines, CellTiter-Glo viability, 72 h; at 44.8 µM (top of the series) unless noted. The gist of the method: (§1)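 72 hr, 37 degree celsius; NPC 8-pt / MIPE 11-pt dose response; compound pinned in DMSO; CellTiter-Glo, 10 min RT, luminescence; normalized to no-cell and DMSO controls.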

The subject of experiment [2] is MCC-13. The experiment is described as above. To be noted: MCC and control cell lines, CellTiter-Glo viability, 72 h; series mostly up to 46 µM. The gist of the method: as §1
The subject of experiment [3] is MCC-26. The experiment is described as above. To be noted: MCC and control cell lines, CellTiter-Glo viability, 72 h; series mostly up to 46 µM. The gist of the method:
as §1

Experiment [4] has as its system MKL-1. The experiment is described as above. Conditions: MCC and control cell lines, CellTiter-Glo viability, 72 h; series mostly up to 46 µM. An outline of the steps: as §1
Experiment [5] deals with MKL-2. Described as above. Conditions: MCC and control cell lines, CellTiter-Glo viability, 72 h; series mostly up to 46 µM. An outline of the steps: as §1
Experiment [6] has as its system UISO. The description is as above. To be noted: MCC and control cell lines, CellTiter-Glo viability, 72 h; series mostly up to 46 µM. An outline of the steps:
as §1

Experiment [7] has as its system WaGa. Described as above. Conditions: MCC and control cell lines, CellTiter-Glo viability, 72 h; series mostly up to 46 µM. The gist of the method:
as §1

Experiment [8] relates to C33A. Kind of experiment: Primary qHTS to identify gynecologic anti-cancer compounds using libraries of approved drugs and bioactive compounds (AID 1345084). Also: nearly all actives have a fitted effect of over 55% in size. Conditions: Gynecologic cancer cell panel viability, ATPlite luminescence, 48 h; series mostly up to 57.5 µM. An outline of the steps: (§2)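 Cells, 1,000 per well, were allowed to settle for 16 h at 37 C before compound addition. Five concentrations were tested for 48 h, and viability was read by ATPlite luminescence after 15 min at room temperature.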

Experiment [9] has as its system CAOV3. Described as above. Conditions: Gynecologic cancer cell panel viability, ATPlite luminescence, 48 h; series mostly up to 57.5 µM. The gist of the method: as §2
The test system of experiment [10] is CASKI. Described as above. To be noted: Gynecologic cancer cell panel viability, ATPlite luminescence, 48 h; series mostly up to 57.5 µM. An outline of the steps: as §2
Experiment [11] relates to Es-2. Described as above. To be noted: Gynecologic cancer cell panel viability, ATPlite luminescence, 48 h; series mostly up to 57.5 µM. An outline of the steps: as §2
The subject of experiment [12] is HeLa. The experiment is described as above. To be noted: Gynecologic cancer cell panel viability, ATPlite luminescence, 48 h; series mostly up to 57.5 µM. The gist of the method: as §2
Experiment [13] deals with Hek293T. Described as above. To be noted: Gynecologic cancer cell panel viability, ATPlite luminescence, 48 h, control line for the selectivity index; series mostly up to 57.5 µM. An outline of the steps: as §2
For experiment [14], the system named is JEG-3. The description is as above. Conditions: Gynecologic cancer cell panel viability, ATPlite luminescence, 48 h; series mostly up to 57.5 µM. An outline of the steps: as §2
Experiment [15] deals with OV90. The experiment is described as above. To be noted: Gynecologic cancer cell panel viability, ATPlite luminescence, 48 h; series mostly up to 57.5 µM. The gist of the method:
as §2

Experiment [16] deals with PA-1. The description is as above. Conditions: Gynecologic cancer cell panel viability, ATPlite luminescence, 48 h; series mostly up to 57.5 µM. An outline of the steps:
as §2

For experiment [17], the system named is SKOV3. Described as above. Conditions: Gynecologic cancer cell panel viability, ATPlite luminescence, 48 h; series mostly up to 57.5 µM. The gist of the method:
as §2

The subject of experiment [18] is Tov-21-G. The experiment is described as above. To be noted: Gynecologic cancer cell panel viability, ATPlite luminescence, 48 h; series mostly up to 57.5 µM. An outline of the steps:
as §2

For experiment [19], the system named is HACAT. The experiment can be described thus: qHTS assay to identify novel small-molecules to repurpose for Merkel cell carcinoma treatment (AID 1296009). Also: nearly all actives have a fitted effect of over 60% in size. To be noted: MCC and control cell lines, CellTiter-Glo viability, 72 h; at 44.8 µM (top of the series) unless noted. The gist of the method: as §1
In experiment [20] the test system is NIH3T3. The experiment is described as above. Conditions: MCC and control cell lines, CellTiter-Glo viability, 72 h; at 44.8 µM (top of the series). The gist of the method: as §1

Results filed as inconclusive are left out. Values without a mark were called inactive. Calls of active or inactive are those of the source. Calls follow the shape of the dose curve; as a rule, active = well fitted curve in the direction sought with a large enough effect; inconclusive = small, poorly fitted or top-dose-only effect, or another doubt; inactive = no such curve, though single readings can be large; an effect the other way counts as inactive or inconclusive.
% is scaled to controls: 0 for no effect and ±100 for the full control effect; potency is read from the fitted curve at half-maximal effect.

With `CCN[C@@H]1C[C@H](N)[C@@H](OC2OC(CN)=CCC2N)[C@H](O)[C@H]1O[C@H]1OC[C@](C)(O)[C@H](NC)[C@H]1O` (stereo partly specified), the outcome in [1] is “inactive [at 0.588 µM]”. The activity change, negative = cytotoxicity in experiment [2] is 16.3% [at 0.597 µM]; in [3] it was 2.75% [at 0.597 µM]; in experiment [4], 9.5% [at 0.597 µM]; in experiment [5], 2.5% [at 0.597 µM]; in [6], 19.1% [at 0.597 µM]; in experiment [7], 13.3% [at 0.597 µM]. In addition, the activity change, negative = cytotoxicity in experiment [8] is 4.69% [at 0.462 µM]; in experiment [9], 0% [at 0.462 µM]; in experiment [10], -0.808% [at 0.462 µM]; in experiment [11], 9.29% [at 0.462 µM]; in [12], 15.4% [at 0.462 µM]; in [13], 3.5% [at 0.462 µM]. For the same compound, the activity change, negative = cytotoxicity in [14] was 13.2% [at 0.462 µM]; in [15], -4.98% [at 0.462 µM]; in experiment [16], 0.807% [at 0.462 µM]; in [17], -8.65% [at 0.462 µM]; in experiment [18], 7.74% [at 0.462 µM].

`CCc1ccc(C(=O)C(C)CN2CCCCC2)cc1` (stereo unspecified): the compound was classed as inactive in experiment [19]. Moreover, the Potency entry in [2], in [3], in [6], in experiment [8], in experiment [9] and in [10] was “inactive” in each case. In addition, the Potency entry in experiment [11], in [12], in experiment [13], in [14], in experiment [15] and in experiment [16] was “inactive” throughout. For the same compound, the Potency result in [17] and in experiment [18] was “inactive” throughout. The Potency in experiment [5] is 11.9 µM (active).

For `C[C@@H](O)[C@H]1C(=O)N2C(C(=O)O)=C([C@H]3CCCO3)S[C@H]12`, the call in experiment [19] and in [20] was inactive. For the same compound, the Potency entry in experiment [2], in experiment [4], in experiment [5], in experiment [6], in experiment [7] and in experiment [8] was “inactive” each time. Besides, the Potency entry in experiment [10], in [11], in [12], in experiment [13], in [14] and in [15] was “inactive” throughout. Further, the Potency result in [16], in [17] and in experiment [18] was “inactive” in each case.

As for `CCOC(=O)[C@@](C)(N)Cc1ccc(O)c(O)c1`, the result in experiment [19] was inactive. The Potency entry in [2], in [11], in [12], in [13], in experiment [14] and in experiment [15] was “inactive” throughout. Moreover, the Potency result in [16] and in experiment [18] was “inactive” throughout.

For the compound `C[C@H]1[C@H]2CC[C@H]3[C@@H]4CC=C5C[C@@H](N(C)C)CC[C@]5(C)[C@H]4CC[C@]23CN1C`, the compound was called inactive in experiment [19]. Also, the Potency entry in experiment [2], in experiment [5], in experiment [6], in [7], in experiment [8] and in experiment [9] was “inactive” throughout. The Potency entry in experiment [10], in experiment [11], in [12], in experiment [13], in experiment [14] and in experiment [16] was “inactive” throughout. Also, in experiment [15], the Potency was 15.8 µM (active).

As for `CCOc1ccccc1OCCN[C@H](C)Cc1ccc(OC)c(S(N)(=O)=O)c1`, in [19], the compound was classed as inactive. In addition, the Potency result in experiment [2], in experiment [4], in experiment [5], in experiment [6], in experiment [7] and in experiment [8] was “inactive” in each case. Besides, the Potency entry in experiment [10], in experiment [11], in experiment [12], in experiment [13], in [14] and in experiment [16] was “inactive” in each case. The Potency entry in experiment [17] and in [18] was “inactive” in each case.

Take `OCc1ccccn1`: the outcome in [19] was inactive. Besides, the Potency result in experiment [2], in [4], in experiment [5], in experiment [6], in [7] and in [8] was “inactive” in each case. Further, the Potency result in [10], in experiment [11], in experiment [12], in experiment [13], in experiment [14] and in experiment [15] was “inactive” throughout. The Potency entry in experiment [16], in experiment [17] and in [18] was “inactive” in each case.

For the compound `NCCNC(=O)c1ccc(Cl)cn1`, in experiment [19], the call was inactive. For the same compound, the Potency result in experiment [2], in [3], in experiment [4], in experiment [6], in experiment [7] and in [8] was “inactive” in each case. For the same compound, the Potency entry in [10], in experiment [11], in experiment [12], in [13], in experiment [14] and in experiment [15] was “inactive” in each case. In addition, the Potency result in experiment [16], in experiment [17] and in [18] was “inactive” each time.

The record behind these values is PubChem BioAssay (NCATS).
